# Data taken from the supplement of paper PMC4466140.
# Legend:
# Assay in all cases: SPOT peptide array binding signal intensity (averaged, normalized) (arbitrary units (background-subtracted, floor 0; scale differs between SH3 domains)); higher = stronger binding of the SH3 domain to the peptide
# [1] = biological target: AgAbp1
# How it was run: (§1)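 Spot intensities were captured after detection with anti-GST antibody, an HRP-linked anti-mouse secondary and luminol, and quantified with Genespotter. The probes were GST-fused SH3 domains from four yeast species, produced in E. coli BL21(DE3), purified on glutathione Sepharose and incubated at 10 μg/ml overnight at 4°C on cellulose-bound synthetic 15-mer peptides with cysteines replaced by serines. Binding signal is the normalized, background-subtracted spot intensity averaged over replicates, and its arbitrary units differ between domains.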
# [2] = biological target: AgBbc1
# How it was run: as §1
# [3] = biological target: AgBem1-D1
# How it was run: as §1
# [4] = biological target: AgBzz1-D1
# How it was run: as §1
# [5] = biological target: AgBzz1-D2
# How it was run: as §1
# [6] = biological target: AgCyk3
# How it was run: as §1
# [7] = biological target: AgFus1
# How it was run: as §1
# [8] = biological target: AgHof1
# How it was run: as §1
# [9] = biological target: AgHse1
# How it was run: as §1
# [10] = biological target: AgLsb1
# How it was run: as §1
# [11] = biological target: AgLsb4
# How it was run: as §1
# [12] = biological target: AgMyo5
# How it was run: as §1
# [13] = biological target: AgNbp2
# How it was run: as §1
# [14] = biological target: AgRvs167
# How it was run: as §1
# [15] = biological target: AgSho1
# How it was run: as §1
# [16] = biological target: AgSla1-D1-D2
# How it was run: as §1
# [17] = biological target: AgSla1-D3
# How it was run: as §1
# [18] = biological target: CaAbp1-D1
# How it was run: as §1
# [19] = biological target: CaAbp1-D2
# How it was run: as §1
# [20] = biological target: CaBbc1
# How it was run: as §1
# [21] = biological target: CaBem1-D1
# How it was run: as §1
# [22] = biological target: CaBzz1-D1
# How it was run: as §1
# [23] = biological target: CaBzz1-D2
# How it was run: as §1
# [24] = biological target: CaCyk3
# How it was run: as §1
# [25] = biological target: CaFus1
# How it was run: as §1
# [26] = biological target: CaHof1
# How it was run: as §1
# [27] = biological target: CaHse1
# How it was run: as §1
# [28] = biological target: CaLsb1
# How it was run: as §1
# [29] = biological target: CaLsb4
# How it was run: as §1
# [30] = biological target: CaMyo5
# How it was run: as §1
# [31] = biological target: CaNbp2
# How it was run: as §1
# [32] = biological target: CaRvs167
# How it was run: as §1
# [33] = biological target: CaRvs167-3
# How it was run: as §1
# [34] = biological target: CaSho1
# How it was run: as §1
# [35] = biological target: CaSla1-D1-D2
# How it was run: as §1
# [36] = biological target: CaSla1-D3
# How it was run: as §1
# [37] = biological target: ScAbp1
# How it was run: as §1
binder,measurement,setting,value
FVLRYYILIPHEQWD,SPOT peptide array binding signal intensity,[1],6
same,SPOT peptide array binding signal intensity,[2],≤ 0
same,SPOT peptide array binding signal intensity,[3],190
same,SPOT peptide array binding signal intensity,[4],≤ 0
same,SPOT peptide array binding signal intensity,[5],5.5
same,SPOT peptide array binding signal intensity,[6],13.5
same,SPOT peptide array binding signal intensity,[7],1800
same,SPOT peptide array binding signal intensity,[8],5
same,SPOT peptide array binding signal intensity,[9],1200
same,SPOT peptide array binding signal intensity,[10],3
same,SPOT peptide array binding signal intensity,[11],334
same,SPOT peptide array binding signal intensity,[12],1
same,SPOT peptide array binding signal intensity,[13],82.5
same,SPOT peptide array binding signal intensity,[14],2.5
same,SPOT peptide array binding signal intensity,[15],218
same,SPOT peptide array binding signal intensity,[16],14.5
same,SPOT peptide array binding signal intensity,[17],2.75
same,SPOT peptide array binding signal intensity,[18],30.5
same,SPOT peptide array binding signal intensity,[19],78.5
same,SPOT peptide array binding signal intensity,[20],0.25
same,SPOT peptide array binding signal intensity,[21],≤ 0
same,SPOT peptide array binding signal intensity,[22],63
same,SPOT peptide array binding signal intensity,[23],36.8
same,SPOT peptide array binding signal intensity,[24],5
same,SPOT peptide array binding signal intensity,[25],3930
same,SPOT peptide array binding signal intensity,[26],0.75
same,SPOT peptide array binding signal intensity,[27],174
same,SPOT peptide array binding signal intensity,[28],6.5
same,SPOT peptide array binding signal intensity,[29],31.5
same,SPOT peptide array binding signal intensity,[30],31.5
same,SPOT peptide array binding signal intensity,[31],595
same,SPOT peptide array binding signal intensity,[32],216
same,SPOT peptide array binding signal intensity,[33],119
same,SPOT peptide array binding signal intensity,[34],666
same,SPOT peptide array binding signal intensity,[35],≤ 0
same,SPOT peptide array binding signal intensity,[36],163
same,SPOT peptide array binding signal intensity,[37],≤ 0
